Test results reported in ChEMBL document CHEMBL3988442, “University of Dundee, Small-Polar-MMV Screening Library” (2021).
The whole screen tested about 69,000 compounds, of which about 950 (1.4%) showed an effect of 50% or more. What follows is part of a selection rich in strong results, with near analogues and random picks from the rest.

system: Mycobacterium tuberculosis; experiment: Cornell M. t heat shock assay; assay type: functional, organism-based; set-up: dose or concentration left out as unconfirmed; also: in the data most compounds retested in dose-response had high values

Row | Compound | Percent Effect
1 | N#Cc1cc(NC(=O)c2ccsc2)ccc1N1CCC(O)CC1 | 11.62%
2 | CC(c1cccc(-c2ncc(C#N)c(N)n2)c1)N(C)C (centres undefined) | -10.92%
3 | I.c1ccc(Sc2ccc3c(c2)OCO3)c(CNC2=NCCN2)c1 | 5.756%
4 | O=C(Nc1ccccc1)[C@H]1C[C@@H]2CN(S(=O)(=O)c3ccccc3)C[C@H]1O2 | 3.672%
5 | COc1ccc(CN2C[C@@H]3OCCN(CCN(C)C)[C@@H]3C2)cc1.O=C(O)C(F)(F)F.O=C(O)C(F)(F)F.O=C(O)C(F)(F)F | -21.44%
6 | O=C(Cc1ccc(F)cc1)N1CCn2cc(Cn3cccn3)nc2C1.O=C(O)C(F)(F)F | 1.862%
7 | Clc1cccc(N2CCC(NCc3ncc[nH]3)C2)c1 (centres undefined) | 62.08%
8 | Cn1cnc2c1CCN(CCCc1ccccc1)C2 | 8.155%
9 | COc1cc(C)sc1C(=O)NCCC(=O)N(C)c1ccccc1 | 0.1249%
10 | CC(C)OCCCN(CC(=O)N1CCNCC1)C(=O)c1cccc(Cl)c1.O=C(O)C(F)(F)F | -0.6086%
11 | CN(C)S(=O)(=O)N1C[C@H]2C[C@H](C(=O)NCc3ccccc3)[C@@H](C1)O2 | -32.32%
12 | CSc1[nH]nc(NC(=O)c2cccs2)c1C#N | 104.2%
13 | Cn1nc(C(=O)N2CCOCC2)cc1C(=O)Nc1ccc(Cl)cc1Cl | 13.26%
14 | CCOc1ncccc1NC(=O)c1cccs1 | -26.07%
15 | Cc1ccc(CN2CC(O)CN(C(=O)OCC(C)C)CC2=O)cc1 (centres undefined) | 52.29%
16 | CCC(CNC(=O)c1ccccc1Br)N1CCc2ccccc2C1 (centres undefined) | -2.045%
17 | O=C(N1CCCC1)N1CCOCC2(CCN(Cc3cccs3)C2)C1.O=C(O)C(F)(F)F (centres undefined) | -28.46%
18 | CC(C)(C)c1cn2c(n1)C(CNCc1cnn3ccccc13)CCC2 (centres undefined) | 15.66%
19 | Cc1ccc(C)c(-n2ncc(C(=O)N(C)CCc3ccccn3)c2N)c1 | 29.21%
20 | CC(C)(C)C(=O)N1CC(=O)N(Cc2ccco2)CC(O)C1 (centres undefined) | 52.39%
21 | c1cnnc(N2CCCC2CNc2nc3ccccc3o2)c1 (centres undefined) | -7.44%
22 | CCS(=O)(=O)Nc1cnn(Cc2cccc(C)c2)c1 | -6.735%
23 | Cc1ccc(N2CCO[C@H]3CN(CC4CC4)C[C@H]32)nn1.O=C(O)C(F)(F)F.O=C(O)C(F)(F)F | -7.487%
24 | O=C(NC[C@]12COC[C@H]1CN(Cc1nccs1)C2)c1cscn1.O=C(O)C(F)(F)F | 1.78%

Row | Compound | Percent Effect
25 | Cc1c(C(=O)NC2=NCCS2)cnn1-c1ccc(Cl)cc1 | 22.26%
26 | Cl.NC(=O)C1CNCCN1C(=O)COc1ccccc1 (centres undefined) | -11.48%
27 | Cn1c(CCN2CCN(c3ccc(O)cc3)CC2)nc2ccccc21 | -8.24%
28 | CCOCCCn1c(NC(=O)c2cnc(C)cn2)nc2ccccc21 | 28.96%
29 | Cn1nc(C2CCCN(C(=O)CO)C2)cc1O (centres undefined) | 54.18%
30 | CCN(Cc1ccc2cccc(O)c2n1)CC1CCCO1 (centres undefined) | 84.2%
31 | Cl.Cn1cc(CN2CCN(CC3(c4ccccc4)CC3)CC2)cn1 | -7.6%
32 | CC(C)c1nc(N2CCC(N3CCCC(O)C3)CC2)c2cnn(C)c2n1 (centres undefined) | -1.228%
33 | CCN(CC)C(=O)CN(C)C(=O)c1ccc(-c2ccsc2)nc1C | -2.005%
34 | O=C(O)C(F)(F)F.O=C(c1ccno1)N1CCc2ncnc(-c3ccncc3)c2CC1 | 1.058%
35 | COCC(=O)N1CCn2c(COc3cccnc3)cnc2C1C.O=C(O)C(F)(F)F (centres undefined) | 5.093%
36 | CN(Cc1nccs1)c1nc(-c2ccccn2)nc2c1CCNCC2 | 47.94%
37 | O=C(CSCC1CC1)N1CCCC(c2nccn2Cc2ccccn2)C1 (centres undefined) | -24.76%
38 | CCN1CCOCC12CCN(C(=O)C1CCCC1)CC2.O=C(O)C(F)(F)F | -1.07%
39 | Clc1ccc2cccnc2c1CN1CCCC(Cn2cncn2)C1 (centres undefined) | 18.36%
40 | Cn1nnc2c1C(COCc1cccnc1)CN(Cc1ccoc1)C2.O=C(O)C(F)(F)F.O=C(O)C(F)(F)F (centres undefined) | -46.31%
41 | c1ccc(COC2CCN(c3cncc(-n4cccn4)n3)CC2)cc1 | 53.35%
42 | CC(Cn1cccn1)NCc1nc(-c2cccs2)no1 (centres undefined) | 22.29%
43 | Cc1cccc(C2CCCCCN2Cc2cn(C)nc2C)c1 (centres undefined) | 5.626%
44 | O=C(N[C@@H]1CN(Cc2ccoc2)C[C@@H]2CCCO[C@@H]21)C1CCC1 | 51.5%
45 | O=C(CC1CC1)N1CC[C@H]2[C@@H]1CCC(=O)N2c1cccnc1.O=C(O)C(F)(F)F | -6.311%
46 | c1cc(C2CCCN2CC2CC2)n[nH]1 (centres undefined) | 1.213%
47 | Oc1cc(C2CCCCN2Cc2cccs2)nc(-c2ccncc2)n1 (centres undefined) | -5.43%
48 | CN1CCCCC1c1ncc2c(n1)CCN(Cc1ccccc1Cl)C2 (centres undefined) | 87.15%

Row | Compound | Percent Effect
49 | CC(NCCn1cccn1)c1ccccc1F (centres undefined) | -16.32%
50 | c1cc(-c2ccc3c(c2)CCC32CCNCC2)ccn1 | -56.04%
51 | Cc1cc(C)cc(Nc2nc(C)cc(=O)n2CC(=O)NC(C)C)c1 | 5.735%
52 | O=c1cc(C2CCNCC2)nc(CCc2ccccn2)[nH]1 | 6.043%
53 | Cc1ccc(-c2cn[nH]c2C2CCCN(c3ccnc(C)n3)C2)cc1 (centres undefined) | 19.62%
54 | Cl.NCc1cc(-c2ccccc2)n2nccc2n1 | -2.564%
55 | COc1ncc(CN(CCN(C)C)Cc2ccc(C)s2)cn1 | -3.645%
56 | O=C(N[C@@H]1CN(CC2CC2)[C@@H]2CCCO[C@@H]21)c1cscn1.O=C(O)C(F)(F)F | 21.59%
57 | Cc1ccc(CN2CCn3c(CN4CCN(C)CC4)cnc3C2C)s1.O=C(O)C(F)(F)F.O=C(O)C(F)(F)F.O=C(O)C(F)(F)F (centres undefined) | -29.44%
58 | Cc1cccc(CN2C[C@@H]3CN(C(=O)c4cnoc4C)C[C@@H]3C2=O)n1.O=C(O)C(F)(F)F | -1.837%
59 | CCOc1cccc2c1OCC(=O)N(c1ccc3c(c1)OCO3)C2 | -8.154%
60 | Cc1nc(CN2CCc3ncnc(-c4cccnc4)c3CC2)cs1.O=C(O)C(F)(F)F.O=C(O)C(F)(F)F | -25.69%
61 | Cc1cc(NCc2ccc(CO)cc2)n2nc(C)cc2n1 | 10.67%
62 | Clc1ccccc1-c1nc(CNCCn2cccn2)cs1 | 54.38%
63 | O=S(=O)(c1ccc2c(c1)OCCO2)N1CCc2ccccc2C1 | -4.595%
64 | Cc1cc(C(=O)N2CCN(c3nc4c(C)cccc4s3)CC2)no1 | 96.55%
65 | COc1ccccc1C(=O)N1CC(=O)N(Cc2ccco2)CC(O)C1 (centres undefined) | 54.55%
66 | CN(Cc1nc(N)nc(N(C)C)n1)Cc1cccc2ccccc12 | -5.133%
67 | CC(C)=CCN1C(=O)[C@H]2CC[C@@H]1CN(C(=O)CCc1n[nH]c(C)c1C)C2 | -27.57%
68 | CO[C@H]1CCN(Cc2cccs2)[C@@H]2CN(Cc3ccncc3)C[C@H]12.O=C(O)C(F)(F)F.O=C(O)C(F)(F)F.O=C(O)C(F)(F)F | 0.7697%
69 | O=C(O)C(F)(F)F.O=C(c1ccncc1F)N1CC[C@@H]2OC(COCC3CC3)CC[C@@H]21 (some centres undefined) | -24.6%
70 | FC(F)(F)c1ccc2nc([C@H]3CCN(C4CCCCC4)C3)[nH]c2c1 | 60.59%
71 | COc1ccc(CN(C)[C@@H]2COC[C@H]2c2ccc(F)cc2)cc1.O=C(O)CC(O)(CC(=O)O)C(=O)O | -8.721%
72 | Cc1ccc(C(C)N(C)Cc2nc3c(cnn3C)c(=O)[nH]2)s1 (centres undefined) | 59.53%

Row | Compound | Percent Effect
73 | COC(=O)C(NC(=O)c1ccc(NC2CC2)nc1)c1ccccc1 (centres undefined) | 51.61%
74 | Cl.Fc1cccc(F)c1Cn1c(C2CCNCC2)cc2cccnc21 | -5.947%
75 | CC(C)CCn1c(=O)nc2n1C(=O)N(c1ccc(F)cc1)C2 | 4.203%
76 | CSc1ccc(CNC(c2ccccc2)c2nccn2C)cc1 (centres undefined) | 105.2%
77 | CCCc1cc(=O)n(CC(=O)NC(C)C)c(-n2nc(C)cc2C)n1 | 96.11%
78 | Cc1nc(Nc2cnccn2)cc(C2CCCN2)n1.Cl (centres undefined) | -30.38%
79 | COc1cccc([C@H]2CN(C(C)=O)[C@@H]3CCN(Cc4ccsc4)C[C@H]23)c1.Cl | -8.302%
80 | CN(C)S(=O)(=O)N1CC[C@]2(C[C@@H](Oc3cccnc3)CO2)C1.O=C(O)C(F)(F)F | -11.53%
81 | O=S(=O)(Cc1ccccc1)NCCNc1ccc(-n2cccc2)nn1 | -9.655%
82 | Cc1noc(C)c1CN1CCCCC1c1nc(-c2ccccc2)no1 (centres undefined) | -13.3%
83 | CCN1Cc2cc(OC)ccc2N(CC(C)(C)O)CCC1=O | -11.62%
84 | CN1CCc2nc(C3CCCN(C(=O)CC4CCCCC4)C3)ncc2C1 (centres undefined) | -14.45%
85 | CC(C)(C)[S+]([O-])CCNC(=O)c1csc(NC2CC2)n1 (centres undefined) | -16.11%
86 | CCOCc1cccc(S(=O)(=O)Nc2ncc(C)s2)c1 | 52.82%
87 | O=C(Cc1cccc(F)c1F)NS(=O)(=O)c1ccc(Cl)cc1F | -11.18%
88 | c1cc(-c2nc(CN3CCc4c(ncn4C4CC4)C3)cs2)cs1 | 24.33%
89 | COc1cc(N2C[C@@H]3COC[C@]3(COCc3cccc(C)n3)C2)ncn1.O=C(O)C(F)(F)F.O=C(O)C(F)(F)F | 1.772%
90 | O=C(CNc1cccc(S(=O)(=O)C(F)F)c1)NCc1ccco1 | 18.67%
91 | CC(N)Cc1ccccc1Sc1ccc(O)cc1.CC(N)Cc1ccccc1Sc1ccc(O)cc1.O=C(O)C(=O)O (centres undefined) | 54.17%
92 | CC(C)n1c(C2CCCN(CC(=O)NC3CC3)C2)nc2ccccc21 (centres undefined) | -32.24%
93 | CS(=O)(=O)N1CC[C@H]2OCC[C@@]2(C(=O)NCCc2ccccn2)C1.O=C(O)C(F)(F)F | -5.552%
94 | Cn1cc(N2C(=O)CC[C@@H]3[C@H]2CCN3CCc2ccccc2)cn1.O=C(O)C(F)(F)F.O=C(O)C(F)(F)F | -25.96%
